Rows were chosen to be rich in hits. Some 0.5% of all compounds tested hit in one or more screens of this group.
AddAB inh = less growth of phage-infected E. coli with AddAB. actives 0.29% (n = 330,000). E. coli expressing H. pylori AddAB, absorbance growth. inhibition, % at 11.9 µM; in the data active = inhibition above about 12%
E coli growth-1 = blocks Escherichia coli growth. actives 0.21% (n = 330,000). OD600, 23 h; stronger effect = lower value. AID 1053175. OD600 absorbance (concentration not given with the values);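 active = OD600 absorbance below the run mean of sample wells minus 3.6 SD, in any replicate, cut at about 0.56 in these data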
Tat transport = blocks Tat-dependent protein export in E. coli | E. coli MC4100 TorA-mCherry Tat export, fluorescence | inhibition, % at 10 µM | actives 0.036% (n = 340,000);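 active = mean replicate inhibition at least 50% and at least half of replicates individually reaching 50%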;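 also: exported cargo escapes ClpAP degradation while cytoplasmic cargo is degraded and loses fluorescence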
phage Ecoli inh = E. coli growth loss with phage present | growth absorbance | inhibition, % at 11.9 µM | actives 0.26% (n = 360,000); in the data active = inhibition above about 11%
E coli growth-2 = reduces bacterial viability in AddAB counter-screen. E. coli V3065 growth, OD600 absorbance, 18 h. inhibition, % at 11.9 µM. actives 0.27% (n = 330,000). AID 449728;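 active = inhibition above the campaign's mean inhibition across all tested compounds plus 3 SD, cut at about 9.9% in these data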;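 also: uninfected addAB+ strain grown without phage in ampicillin broth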
AddAB conf = growth loss of T4-infected E. coli expressing H. pylori AddAB, confirmed; shares compounds with AddAB inh; E. coli V3065 expressing H. pylori AddAB, T4 phage, OD; T4 phage with gene 2 nonsense mutations; inhibition, % at 11.9 µM; actives 64% (n = 880); AID 488942;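 active = mean inhibition above a set limit taken from the earlier primary screen, cut at about 13% in these data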;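 also: higher means less bacterial growth since AddAB block lets phage replicate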
RecBCD counter = reduces growth of phage-infected RecBCD+ E. coli, AddAB inhibitor counter-screen | shares compounds with AddAB inh | actives 73% (n = 880) | AID 488955 | E. coli V66 + mutant T4 phage, OD growth | inhibition, % at 11.9 µM;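 active = mean inhibition above the mean of solvent-only control wells plus 3 SD, cut at about 4% in these data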;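 also: optical density read after an 18 h incubation at 37 °C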
bact viab count = counter-screen for AddAB inhibitors: inhibitors of bacterial viability. shares compounds with AddAB inh. absorbance (AddAB counterscreen). inhibition, % at 11.9 µM. actives 35% (n = 880). AID 488956; in the data active = inhibition above about 25%
Of the large screens only hits and unclear results are named; the others gave an inactive call (follow-up assays come after a bar, where shown).

O=c1cnnc(NN=Cc2ccccn2)[nH]1	E coli growth-1 0.426 (no result: AddAB inh, Tat transport, phage Ecoli inh, E coli growth-2)
CC=CC=CC(=O)N1CC2(CC(c3cccc(NC(=O)CCCCC)c3)=NO2)CC1C(N)=O (stereo not drawn)	none (no result: AddAB inh, Tat transport, phage Ecoli inh, E coli growth-2)
COc1cc(NS(=O)(=O)c2ccc(NC=CC(=O)c3ccc(OC)c(OC)c3)cc2)nc(OC)n1	none (no result: AddAB inh, Tat transport, phage Ecoli inh, E coli growth-2)
COc1cc(CNC(=O)c2ccc3oc(C(C)C)nc3c2)cc(OC)c1	AddAB inh 14 | AddAB conf inactive | RecBCD counter 6.4 | bact viab count inactive
CN1CCc2cc3c(c4c2[C@H]1[C@H](O)c1ccccc1-4)OCO3	AddAB inh 13 (no result: E coli growth-1) | AddAB conf 27 | RecBCD counter inactive | bact viab count inactive
COc1ccc(C2C3C(=O)N(C(C)(C)C)C(=O)C3[C@]3(Cc4ccccc4)C(=O)N(c4ccc(C)cc4)C(=O)N23)cc1 (stereo partly drawn)	none (no result: AddAB inh, Tat transport, phage Ecoli inh, E coli growth-2)
O=C1NC(Cc2cn(S(=O)(=O)c3ccc([N+](=O)[O-])cc3)c3ccccc23)C(=O)NC1Cc1ccccc1 (stereo not drawn)	none (no result: AddAB inh, Tat transport, phage Ecoli inh, E coli growth-2)
CC(=NO)C(=O)NCCCn1ccnc1	none (no result: AddAB inh, Tat transport, phage Ecoli inh, E coli growth-2)
Oc1ccc(C=NNc2nc(-c3ccc(Cl)cc3)cc(C(F)(F)F)n2)cc1	none (no result: AddAB inh, Tat transport, phage Ecoli inh, E coli growth-2)
CC(C)NC(=O)N(C)CC1Oc2c(NS(=O)(=O)c3cn(C)cn3)cccc2C(=O)N(C(C)CO)CC1C (stereo not drawn)	none (no result: AddAB inh, Tat transport, phage Ecoli inh, E coli growth-2)
CCN1C(=O)C2C(c3ccc(-c4ccc5c(c4)OCO5)c(OC)c3)N3CCCC[C@@]3(C(=O)OC)C2C1=O (stereo partly drawn)	none (no result: AddAB inh, Tat transport, phage Ecoli inh, E coli growth-2)
OCc1ccc(O)c2ncccc12	none
CCOC(=O)c1cn(-c2ccc(F)c(F)c2F)c2c(F)c(F)c(F)cc2c1=O	none
CC[N+]1(C)C2CCC1CC(OC(=O)C1CCC(C(=O)OC3CC4CCC(C3)[N+]4(C)CC)(c3ccccc3)c3ccccc31)C2 (stereo not drawn)	none (no result: AddAB inh, Tat transport, phage Ecoli inh, E coli growth-2)
Cc1ccc(/C=C2/Sc3ccccc3N(CC(=O)NCC3CCCO3)C2=O)cc1 (stereo not drawn)	none (no result: phage Ecoli inh)
Clc1ccc2c(c1)c1cc(Cl)ccc1n2CN1CCOCC1	E coli growth-1 0.0885
CNCC(CC1CCCCC1)NCC(CC(C)C)NCCc1cccc(C(F)(F)F)c1 (stereo not drawn)	E coli growth-1 0.0675 (no result: AddAB inh, Tat transport, phage Ecoli inh, E coli growth-2)
CCCOc1ccc(C(=O)NNC(=S)NC(=O)CC)cc1	E coli growth-1 0.404
O=C(O)c1ccccc1SSc1ccccc1C(=O)O	E coli growth-2 13
CCN1/C(=C\c2ccc3cc(C)ccc3[n+]2CC)Sc2cc(C)c(C)cc21	E coli growth-1 0.206 (no result: AddAB inh, E coli growth-2)
CC1CN(C(C)CO)C(=O)c2cc(NC(=O)NC3CCCCC3)ccc2OC1CN(C)S(C)(=O)=O (stereo not drawn)	none (no result: AddAB inh, Tat transport, phage Ecoli inh, E coli growth-2)
COC(=O)c1cc(=O)n(CCc2ccccc2)c(=Nc2ccc(F)cc2)s1	AddAB inh 99, E coli growth-2 99 | AddAB conf inactive | RecBCD counter inactive | bact viab count inactive
Cc1noc(NS(=O)(=O)c2ccc(NC(=O)CCn3c(=O)oc4ccccc43)cc2)c1C	E coli growth-2 10
CN(C)CC(=O)c1c(N)n(Cc2ccccc2)c(=O)n(C)c1=O	E coli growth-1 0.54
CC(=O)Nc1ccc(S(=O)(=O)N2CCN(c3cc(C(F)(F)F)ccn3)CC2)cc1	E coli growth-1 0.11
Cc1ccc(Nc2cc(C)nn2-c2nc(C)cc(=O)[nH]2)cc1	E coli growth-1 0.49 (no result: phage Ecoli inh)
CC(=NNC(=O)c1ccccc1O)C1C(=O)c2ccccc2C1=O	none (no result: AddAB inh, Tat transport, phage Ecoli inh, E coli growth-2)
O=C1c2cccnc2-c2ncccc21	none
CCn1cc(C(=O)N2CCN(c3cccc(C)c3C)CC2)c(=O)c2ccc(C)nc21	E coli growth-1 0.42
CCn1cc(C(=O)OCc2ccccc2)c(=O)c2ccc(C)nc21	none
c1ccc(Nc2ccccc2Nc2ccccn2)nc1	none
Cc1ccc(Cl)cc1NC(=O)CC(O)(C(F)(F)F)C(F)(F)F	E coli growth-2 11
CCOc1ccc(NC(=O)CCNC(=O)c2ccco2)cc1	AddAB inh 14 | AddAB conf inactive | RecBCD counter 4.7 | bact viab count inactive
CC(C)(C)NC(=O)C1CC2CCCCC2CN1CC(O)C(Cc1ccccc1)NC(=O)C(CC(N)=O)NC(=O)c1ccc2ccccc2n1 (stereo not drawn)	none (no result: AddAB inh, Tat transport, phage Ecoli inh, E coli growth-2)
COc1cc(/C=C/C(=O)/C=C(O)/C=C/c2ccc(O)c(OC)c2)ccc1O	E coli growth-2 10 (no result: E coli growth-1)
COc1ccc(Cl)cc1CN1CCOCC1	none
N#CC(=NNc1ccc(F)cc1)C(=N)N1CCCCC1	none (no result: AddAB inh, Tat transport, phage Ecoli inh, E coli growth-2)
O=Nc1c2nc3ccccc3n(O)c-2c2ccccc12	AddAB inh 14, E coli growth-2 20 | AddAB conf 32 | RecBCD counter 8.1 | bact viab count inactive
CC1CCN(C(=O)c2nc[nH]c2C(=O)OC(C)c2ccccc2)CC1 (stereo not drawn)	none (no result: AddAB inh, Tat transport, phage Ecoli inh, E coli growth-2)
CC=C(C)C(=O)Nc1cccc(C2=NOC3(C2)CC(C(N)=O)N(C(=O)CC#N)C3)c1 (stereo not drawn)	none (no result: AddAB inh, Tat transport, phage Ecoli inh, E coli growth-2)
CCN1/C(=C/c2ccc3cc(C)ccc3[n+]2CC)Sc2cc(C)ccc21	E coli growth-1 0.35 (no result: AddAB inh, E coli growth-2)
CCCCCCCCC(=O)N1CCN(c2cc3c(cc2F)c(=O)c(C(=O)O)cn3CC)CC1	E coli growth-1 0.42
CC(C)(C)Nc1ncnc2sc(-c3ccccc3)cc12	none
Cc1cc(C(C)(C)CC(C)(C)C)ccc1OCCOCC[N+](C)(C)Cc1ccccc1	E coli growth-1 0.066
Cc1cccc2cc(C#N)c(N3CCC(O)CC3)nc12	AddAB inh 13 | AddAB conf inactive | RecBCD counter inactive | bact viab count inactive
CN(C)CCOc1ccc(-c2c(-c3ccccc3)sc3ccccc23)cc1	E coli growth-1 0.336
CC(C)(C)C1C=C(C(=O)NC2CC2)OC(OCc2ccc(CO)cc2)C1 (stereo not drawn)	none (no result: AddAB inh, Tat transport, phage Ecoli inh, E coli growth-2)
Nc1nonc1C(=O)NCCN=Cc1cc(Cc2ccccc2)cc(Br)c1O	AddAB inh 18, Tat transport inconclusive (no result: phage Ecoli inh) | AddAB conf 20 | RecBCD counter 8.8 | bact viab count inactive
CC1(C)OC(=O)C(=NNc2ccc(O)cc2)C(=O)O1	AddAB inh 16 | AddAB conf 17 | RecBCD counter inactive | bact viab count inactive
O=C(NCc1nc2ccccc2[nH]1)c1ccc(Cl)c(S(=O)(=O)N2CCCC2)c1	AddAB inh 16 | AddAB conf inactive | RecBCD counter 4.0 | bact viab count inactive
O=C1OCCN1C(=O)C1C(c2ccc(Cl)cc2)C(c2cccc(Cl)c2)=NN1c1ccccc1 (stereo not drawn)	none (no result: AddAB inh, Tat transport, phage Ecoli inh, E coli growth-2)
COc1cc2nc(Nc3ccc(C)c(Cl)c3)nc(N)c2cc1OC	none
COc1ccc(C=NN2CCOCC2)cc1O	E coli growth-1 0.55 (no result: AddAB inh, Tat transport, phage Ecoli inh, E coli growth-2)
